In paper PMC4336329 (PLoS ONE, 2015):
The whole screen tested about 310,000 compounds, of which about 14,000 (4.5%) showed an effect of 50% or more. The effect is printed as a negative number. The full list was thinned out, with strong results kept by preference.

target: human ether-à-go-go-related gene (hERG) potassium channel (human, UniProt Q12809); experiment: primary screen, population patch clamp on CHO cells stably expressing hERG; higher = less effect of the substance
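Also: peak tail current of the secondary pulse compared with the same well before compound.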

Sequence of human ether-à-go-go-related gene (hERG) potassium channel (Q12809 whole entry, looked up): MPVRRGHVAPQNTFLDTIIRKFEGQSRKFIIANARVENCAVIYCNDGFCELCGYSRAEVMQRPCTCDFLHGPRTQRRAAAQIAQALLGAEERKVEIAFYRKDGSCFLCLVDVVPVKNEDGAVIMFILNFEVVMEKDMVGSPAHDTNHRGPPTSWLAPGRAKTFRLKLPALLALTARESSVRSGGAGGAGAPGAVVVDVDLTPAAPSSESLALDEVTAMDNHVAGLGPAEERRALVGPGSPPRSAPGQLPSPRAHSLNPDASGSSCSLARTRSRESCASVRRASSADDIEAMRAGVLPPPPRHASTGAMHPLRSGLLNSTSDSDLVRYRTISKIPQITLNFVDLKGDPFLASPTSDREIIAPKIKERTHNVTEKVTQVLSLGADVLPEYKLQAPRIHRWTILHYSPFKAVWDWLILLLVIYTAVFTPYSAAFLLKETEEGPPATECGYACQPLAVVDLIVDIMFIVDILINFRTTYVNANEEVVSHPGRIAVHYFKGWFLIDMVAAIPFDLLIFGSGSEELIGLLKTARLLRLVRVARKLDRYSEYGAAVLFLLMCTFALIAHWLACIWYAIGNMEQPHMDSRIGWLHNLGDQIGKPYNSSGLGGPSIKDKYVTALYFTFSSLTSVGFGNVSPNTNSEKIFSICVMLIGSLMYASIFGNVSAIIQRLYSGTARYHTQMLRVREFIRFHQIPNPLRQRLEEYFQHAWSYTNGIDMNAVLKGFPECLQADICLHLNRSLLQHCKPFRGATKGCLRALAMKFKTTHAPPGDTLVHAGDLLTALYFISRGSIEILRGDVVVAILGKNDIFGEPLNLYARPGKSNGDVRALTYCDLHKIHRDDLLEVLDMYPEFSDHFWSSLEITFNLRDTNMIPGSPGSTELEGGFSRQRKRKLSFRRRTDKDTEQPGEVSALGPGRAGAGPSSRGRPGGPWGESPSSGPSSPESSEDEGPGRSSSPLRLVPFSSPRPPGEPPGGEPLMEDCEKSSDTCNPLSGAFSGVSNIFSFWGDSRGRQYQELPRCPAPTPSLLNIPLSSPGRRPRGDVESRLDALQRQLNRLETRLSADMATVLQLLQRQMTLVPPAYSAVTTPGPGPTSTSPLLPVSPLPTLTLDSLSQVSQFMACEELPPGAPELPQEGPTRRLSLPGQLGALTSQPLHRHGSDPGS

Going from `CC(=O)Nc1cccc(NC(=O)CSc2ccc(-c3cccnc3)nn2)c1` to `Cc1cccc(C)c1NC(=O)C(NC(=O)c1ccccn1)c1ccc([N+](=O)[O-])cc1` (centres unmarked), the “hERG current change (%, negative = inhibition) at 10uM” value rises from 7.43% to 7.6%.

Compared with `CCC(C)/C(C)=N/NC(=O)CSc1nc2ccccc2[nH]1` (centres unmarked), `C=CCn1c(SCC(=O)NC2CCCC2)nc2c([nH]c3ccccc32)c1=O` is lower in “hERG current change (%, negative = inhibition) at 10uM” value: 2.26% for the first, -40.8% for the second.

First: O=C1C2CC=CCC2C(=O)N1CNc1ccccc1 (centres unmarked)
Second: NNC(=O)c1nc[nH]c1C(=O)Nc1ccccc1
The “hERG current change (%, negative = inhibition) at 10uM” value of the first is lower: 14.7% for the first, 24.1% for the second.

Compared with `Cc1c(Cl)c([N+](=O)[O-])nn1CCCC(=O)Nc1ccc(Cl)cc1Cl`, `CCn1c(SC)nnc1-c1sc2cc(Cl)ccc2c1Cl` is lower in “hERG current change (%, negative = inhibition) at 10uM” value: -45.1% for the first, -55.4% for the second.

Compared with `COc1ccc(CNC(=O)C(=O)NCC2OCCN2S(=O)(=O)c2cccs2)cc1` (centres unmarked), `COc1ccc(S(=O)(=O)Nc2ccc(S(=O)(=O)Nc3nccs3)cc2)cc1` is higher in “hERG current change (%, negative = inhibition) at 10uM” value: -4.34% for the first, 19.9% for the second.

Going from `O=C(CNC1C(=O)Nc2ccccc21)Sc1ccccc1` (centres unmarked) to `O=C(O)[C@@H](c1ccccc1)N1Cc2ccccc2C1=O`, the “hERG current change (%, negative = inhibition) at 10uM” value falls from 22.3% to 17.2%.

Going from `CCSc1nnc(NC(=O)Cc2cc(OC)c(OC)c(OC)c2)s1` to `CSc1nnc(SCC(=O)N(C)c2c(N)n(Cc3ccccc3)c(=O)[nH]c2=O)s1`, the “hERG current change (%, negative = inhibition) at 10uM” value falls from 8.27% to 5.79%.

First: CC(C)C[C@H](NC(=O)c1nc[nH]c1C(=O)NCc1ccccc1)C(=O)OCc1ccccc1
Second: C=CCn1c(SCC(=O)NCCc2ccccc2)nc2c([nH]c3ccccc32)c1=O
The “hERG current change (%, negative = inhibition) at 10uM” value of the first is lower: -7.88% for the first, -3.29% for the second.

Compared with `COCCn1c(SCC(=O)NC2CCCC2)nnc1C(C)C`, `COCCN(C(=O)c1csnn1)C(C(=O)NC1CCCC1)c1ccccc1` (centres unmarked) is lower in “hERG current change (%, negative = inhibition) at 10uM” value: 22.6% for the first, 3.23% for the second.

Compared with `O=C(CCC1CCN(Cc2ccc(Cl)cc2)CC1)NC1CC1`, `O=C(CCC1CCN(Cc2ccc(C#CCCO)cc2)CC1)NC1CC1` is higher in “hERG current change (%, negative = inhibition) at 10uM” value: -65.9% for the first, -46.7% for the second.

Compared with `CSc1cccc(CN2CCC(CCC(=O)NC3CC3)CC2)c1`, `O=C(CCC1CCN(Cc2ccccc2Cl)CC1)NC1CC1` is higher in “hERG current change (%, negative = inhibition) at 10uM” value: -62.6% for the first, -23.2% for the second.

Going from `CSc1ccccc1C(=O)N1CCC(CCC(=O)NC2CC2)CC1` to `CSc1ccc(C(=O)N2CCC(CCC(=O)NC3CC3)CC2)cc1`, the “hERG current change (%, negative = inhibition) at 10uM” value falls from 11.6% to -30.8%.

Going from `CN(Cc1cnn(C)c1)Cc1nc(-c2ccc(Cl)cc2)no1` to `CCn1ccnc1CN(C)Cc1c(C(=O)N2C[C@@H](C)O[C@@H](C)C2)nc2ccc(Cl)cn12`, the “hERG current change (%, negative = inhibition) at 10uM” value rises from -4.26% to 11.6%.

Going from `Cn1c(=O)c2c(SC3CCCC3)nc(C3CC3)nc2n(C)c1=O` to `CCn1c(SCC(=O)N2CCOCC2)nc2sc3c(c2c1=O)CCCC3`, the “hERG current change (%, negative = inhibition) at 10uM” value falls from 18.8% to -5.19%.

Compared with `S=C1NCCOCCOCCNC(=S)N2CCOCCOCCN1CCOCCOCC2`, `C=CCn1c(SCC(=O)N2CCOCC2)nc2sc3c(c2c1=O)CCCC3` is lower in “hERG current change (%, negative = inhibition) at 10uM” value: 5.22% for the first, -53.9% for the second.

First: CCOC(=O)c1[nH]c(C)c(C(=O)N2CCN(c3cccc(Cl)c3)CC2)c1C
Second: O=C(Cc1ncc(C(F)(F)F)cc1Cl)N1CCN(c2cccc(Cl)c2)CC1
The “hERG current change (%, negative = inhibition) at 10uM” value of the first is higher: -13.8% for the first, -60.6% for the second.

Going from `CN(C(=O)CSc1ncc(C(F)(F)F)cc1Cl)c1c(N)n(Cc2ccccc2)c(=O)[nH]c1=O` to `O=C(Cc1ncc(C(F)(F)F)cc1Cl)N1CCN(c2ccccn2)CC1`, the “hERG current change (%, negative = inhibition) at 10uM” value falls from 8.25% to -17.2%.

Compared with `C/C(=N\OCc1ccc(C#N)cc1)c1ccccc1`, `C/C(=N\OCc1ccc(C#N)cc1)c1ccc(S(=O)(=O)N(C)C)cc1` is lower in “hERG current change (%, negative = inhibition) at 10uM” value: 12.1% for the first, -52.7% for the second.

Compared with `CN(C)S(=O)(=O)c1ccc(C(=O)OCc2ccc(C#N)cc2)cc1`, `NNC(=O)c1ccc(COc2ccc([N+](=O)[O-])cc2)o1` is lower in “hERG current change (%, negative = inhibition) at 10uM” value: -11.1% for the first, -23.1% for the second.

Going from `C=CCn1c(SCC(=O)N2CCCC2)nc2c([nH]c3ccccc32)c1=O` to `C=CCn1c(SCC(=O)N2CCOCC2)nc2c([nH]c3ccccc32)c1=O`, the “hERG current change (%, negative = inhibition) at 10uM” value falls from -29.6% to -52.9%.

Compared with `C=CCn1c(SCC(=O)N2CCN(CCO)CC2)nc2sc3c(c2c1=O)CCC3`, `C=CCn1c(SCC(=O)N2CCN(c3ccccc3)CC2)nc2c([nH]c3ccccc32)c1=O` is higher in “hERG current change (%, negative = inhibition) at 10uM” value: -20.9% for the first, 13.3% for the second.

Compared with `C=CCn1c(SCCN2CCCC2)nc2c([nH]c3ccccc32)c1=O`, `COc1ccccc1OCCNC(=O)CSC(=S)N1CCCC1` is higher in “hERG current change (%, negative = inhibition) at 10uM” value: -71.7% for the first, -4.17% for the second.

Compared with `COc1ccc(OCc2cc(C(=O)O)c(C)o2)cc1`, `O=C(O)c1ccc(COc2ccc([N+](=O)[O-])cc2)o1` is higher in “hERG current change (%, negative = inhibition) at 10uM” value: 2.69% for the first, 23.2% for the second.

Going from `CCN(CC)c1nc2ccccc2n2cnnc12` to `CSc1nc(N(C)C)c2ccccc2n1`, the “hERG current change (%, negative = inhibition) at 10uM” value falls from -16.4% to -19%.

First: CCn1c(SC)nnc1-c1nnc(SC)n1CC
Second: CSc1nnc(-c2sc3cc(Cl)ccc3c2Cl)n1C
The “hERG current change (%, negative = inhibition) at 10uM” value of the first is lower: -7.09% for the first, 0.137% for the second.

Compared with `Cc1ccc(SCC(=O)OCC(=O)NC2CCCCCCC2)cc1`, `CC1CCCCN1C(=O)c1ccc(COc2ccc([N+](=O)[O-])cc2)o1` (centres unmarked) is lower in “hERG current change (%, negative = inhibition) at 10uM” value: -4.33% for the first, -69.9% for the second.

Compared with `O=C(N/N=C/c1ccc[nH]1)c1cc(-c2cccs2)nc2ccccc12`, `COc1ccccc1/C=N/NC(=O)c1ccc(CN2C(=O)c3cccc4cccc2c34)cc1` is higher in “hERG current change (%, negative = inhibition) at 10uM” value: 0.659% for the first, 2.35% for the second.

Going from `Br.CCC(C)N1Cc2ccccc2C1=N` (centres unmarked) to `Br.Cc1ccc(C(=O)C(c2ccccc2)N2Cc3ccccc3C2=N)cc1` (centres unmarked), the “hERG current change (%, negative = inhibition) at 10uM” value falls from 2.75% to -60.3%.

Compared with `COc1ccc(/C=C(\C#N)C(=O)OCC(=O)Nc2ccc(C(C)(C)C)cc2)cc1`, `COc1ccc(OCC(=O)N2CCN(c3cccc(C(F)(F)F)c3)CC2)cc1` is lower in “hERG current change (%, negative = inhibition) at 10uM” value: 0.425% for the first, -42.6% for the second.

First: O=C(Cc1ncc(C(F)(F)F)cc1Cl)N1CCN(c2ccc(F)cc2)CC1
Second: COc1ccc(N2CCN(C(=O)Cc3ncc(C(F)(F)F)cc3Cl)CC2)cc1
The “hERG current change (%, negative = inhibition) at 10uM” value of the first is higher: -41.3% for the first, -51.9% for the second.

Compared with `CN1CCN(C(=O)CCc2ncc(C(F)(F)F)cc2Cl)CC1`, `CCN1CCN(C(=O)C2CCN(S(=O)(=O)c3ccc4c(c3)NC(=O)C(C)S4)CC2)CC1` (centres unmarked) is higher in “hERG current change (%, negative = inhibition) at 10uM” value: 11.7% for the first, 14.1% for the second.

Compared with `CC(C)C1=C2OC(N)=C(C#N)C(C#N)=C2C(C)CC1` (centres unmarked), `COc1ccccc1-c1coc2c(CN3CCC(C)CC3)c(O)ccc2c1=O` is lower in “hERG current change (%, negative = inhibition) at 10uM” value: 9.98% for the first, 7.18% for the second.

Compared with `C#CCNC(=O)C1=C[C@@H](c2ccc(Br)cc2)[C@H](CCCO)[C@@H](OCC)O1`, `CCc1ccc2[nH]c(=O)c(CN(CCCN3CCOCC3)C(=O)Nc3ccccc3)cc2c1` is lower in “hERG current change (%, negative = inhibition) at 10uM” value: -28.4% for the first, -54.2% for the second.

First: CCOc1ccc(N(CC)S(=O)(=O)c2ccc3c(c2)oc(=O)n3C)cc1
Second: CCC1(c2ccccc2)NC(=O)N(CC(=O)c2ccc3c(c2)OCO3)C1=O (centres unmarked)
The “hERG current change (%, negative = inhibition) at 10uM” value of the first is lower: -5.43% for the first, -4.15% for the second.

First: COC(=O)c1sccc1NC(=O)c1cc(C)on1
Second: Cc1ccc(N2N=C(C(=O)O)CCC2=O)cc1Cl
The “hERG current change (%, negative = inhibition) at 10uM” value of the first is higher: 4.01% for the first, -45.2% for the second.

Going from `Cc1ccc(S(=O)(=O)N2CCOCC2)cc1C(=O)NCCCn1ccnc1` to `O=C(Nc1cccc(Cl)c1)N(CCCN1CCOCC1)Cc1ccccc1F`, the “hERG current change (%, negative = inhibition) at 10uM” value falls from 15.6% to -64.5%.

Going from `CC1CCCCN1CC(O)COCc1ccccc1.Cl` (centres unmarked) to `CC1CCCCN1CC(O)COCCC12CC3CC(CC(C3)C1)C2.Cl` (centres unmarked), the “hERG current change (%, negative = inhibition) at 10uM” value falls from 5.66% to -63.6%.

First: CC(NCC(O)COCCC12CC3CC(CC(C3)C1)C2)c1ccccc1.Cl (centres unmarked)
Second: NCC(O)COCCC12CC3CC(CC(C3)C1)C2 (centres unmarked)
The “hERG current change (%, negative = inhibition) at 10uM” value of the first is lower: -53.8% for the first, -1.48% for the second.

Going from `Cl.OC(COCCC12CC3CC(CC(C3)C1)C2)CN1CCCC1` (centres unmarked) to `Cl.OC(COCCC12CC3CC(CC(C3)C1)C2)CN1CCCCC1` (centres unmarked), the “hERG current change (%, negative = inhibition) at 10uM” value falls from -30.3% to -40.1%.

Going from `CC1CC(OCC(O)CN2CCCCC2C)CC(C)(C)C1.Cl` (centres unmarked) to `CC1CCN(CC(O)COCCC23CC4CC(CC(C4)C2)C3)CC1.Cl` (centres unmarked), the “hERG current change (%, negative = inhibition) at 10uM” value falls from -25.8% to -51.5%.

Going from `CC1CCC(C(C)C)C(OCC(O)CNC(C)c2ccccc2)C1.Cl` (centres unmarked) to `O=C(Nc1ccccc1)N(CCCN1CCOCC1)Cc1ccccc1F`, the “hERG current change (%, negative = inhibition) at 10uM” value falls from 0.875% to -20.6%.

First: CCC(=O)Nc1ccc(N2CCN(C(=O)c3ccccc3C)CC2)cc1
Second: Cc1ccc2[nH]c(=O)c(CN(CCN3CCOCC3)C(=O)Nc3ccc(F)cc3)cc2c1
The “hERG current change (%, negative = inhibition) at 10uM” value of the first is higher: 0.168% for the first, -37% for the second.

First: O=C(Nc1ccc(F)cc1)N(CCCN1CCOCC1)Cc1cc2cc3c(cc2[nH]c1=O)OCCO3
Second: O=C(Nc1ccc(F)cc1)N(CCCN1CCOCC1)Cc1cc2cc3c(cc2[nH]c1=O)OCO3
The “hERG current change (%, negative = inhibition) at 10uM” value of the first is higher: -25.1% for the first, -49.3% for the second.

Compared with `O=C(Nc1ccccc1)N(CCCN1CCOCC1)Cc1cc2cc3c(cc2[nH]c1=O)OCCO3`, `Cc1ccc2[nH]c(=O)c(CN(CCCN3CCOCC3)C(=O)Nc3cccc(Cl)c3)cc2c1` is lower in “hERG current change (%, negative = inhibition) at 10uM” value: -2.99% for the first, -32.4% for the second.

Compared with `CCc1ccc2[nH]c(=O)c(CN(CCN3CCOCC3)C(=O)Nc3ccccc3F)cc2c1`, `CCc1ccc2[nH]c(=O)c(CN(CCCN3CCOCC3)C(=O)Nc3ccc(F)cc3)cc2c1` is lower in “hERG current change (%, negative = inhibition) at 10uM” value: -23.1% for the first, -68.1% for the second.

Compared with `O=C(Nc1cccc(Cl)c1)N(CCN1CCOCC1)Cc1ccccc1F`, `Cc1ccc2[nH]c(=O)c(CN(CCCN3CCOCC3)C(=O)Nc3ccc(Cl)cc3)cc2c1` is lower in “hERG current change (%, negative = inhibition) at 10uM” value: -49.6% for the first, -71.7% for the second.
